Experimental data published in paper PMC5540273 (PLoS ONE, 2017).
Where two headings read alike, the source gives them in different places.

What was measured:
Details in all cases: n = 1
[1] = tested on: QSK
[2] = tested on: RAF1
[3] = tested on: RET
[4] = tested on: RIOK1
[5] = tested on: RIOK2
[6] = tested on: RIOK3
[7] = tested on: RIPK1
[8] = tested on: RIPK2
[9] = tested on: RIPK4
[10] = tested on: RIPK5
[11] = concentration: 1 μM, replicates: in singlicate
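Note: KINOMEscan kinase panel screen.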

Cc1cc(N2Cc3ccccc3C2)nc(Nc2ccc(S(=O)(=O)N3CCOCC3)cc2)n1.Cl [GSK1669917]
%Inh [1, 11]: 2% | %Inh [2, 11]: 0% | %Inh [3, 11]: 0% | %Inh [4, 11]: 24% | %Inh [5, 11]: 0% | %Inh [6, 11]: 25% | %Inh [7, 11]: 0% | %Inh [8, 11]: 0% | %Inh [9, 11]: 98.9% | %Inh [10, 11]: 6%

CN(C)CCN(C)C(=O)c1cc(-c2ccncc2)c(-c2ccc(Cl)c(O)c2)o1.Cl.Cl [SB-710397]
%Inh [1, 11]: 0% | %Inh [2, 11]: 87% | %Inh [3, 11]: 24% | %Inh [4, 11]: 37% | %Inh [5, 11]: 0% | %Inh [6, 11]: 0% | %Inh [7, 11]: 0% | %Inh [8, 11]: 59% | %Inh [9, 11]: 14% | %Inh [10, 11]: 0%

Cl.Oc1ccc(-c2nc(-c3ccccc3)[nH]c2-c2ccncc2)cc1 [SB-428218]
%Inh [1, 11]: 0% | %Inh [2, 11]: 61% | %Inh [3, 11]: 26% | %Inh [4, 11]: 0% | %Inh [5, 11]: 0% | %Inh [6, 11]: 0% | %Inh [7, 11]: 0% | %Inh [8, 11]: 22% | %Inh [9, 11]: 14% | %Inh [10, 11]: 0%

Cc1nnc(-c2ccc3occ(-c4ccc(S(C)=O)cc4)c3c2)[nH]1 (centres unmarked)
%Inh [1, 11]: 3% | %Inh [2, 11]: 4% | %Inh [3, 11]: 31% | %Inh [4, 11]: 13% | %Inh [5, 11]: 31% | %Inh [6, 11]: 0% | %Inh [7, 11]: 100% | %Inh [8, 11]: 13% | %Inh [9, 11]: 0% | %Inh [10, 11]: 0%

Cc1ccc(NC(=O)Nc2cccc(C(F)(F)F)c2)cc1 [GSK955403]
%Inh ([1]; 1 µM): 0% | %Inh ([2]; 1 µM): 8% | %Inh ([3]; 1 µM): 0% | %Inh ([4]; 1 µM): 17% | %Inh ([5]; 1 µM): 0% | %Inh ([6]; 1 µM): 0% | %Inh ([7]; 1 µM): 7% | %Inh ([8]; 1 µM): 8% | %Inh ([9]; 1 µM): 0% | %Inh ([10]; 1 µM): 0%

COc1cc2nccc(Nc3ccc(NC(=O)c4ccc(C)cc4)c(O)c3)c2cc1OC.Cl [GW440132]
%Inh [1, 11]: 2% | %Inh [2, 11]: 5% | %Inh [3, 11]: 49% | %Inh [4, 11]: 46% | %Inh [5, 11]: 13% | %Inh [6, 11]: 0% | %Inh [7, 11]: 4% | %Inh [8, 11]: 17% | %Inh [9, 11]: 0% | %Inh [10, 11]: 0%

CC1=C(C(=O)Nc2cc3cn[nH]c3cc2F)C(c2ccc(C(F)(F)F)cc2)CC(=O)N1 (centres unmarked) [GSK429286]
%Inh [1, 11]: 14% | %Inh [2, 11]: 5% | %Inh [3, 11]: 44% | %Inh [4, 11]: 34% | %Inh [5, 11]: 23% | %Inh [6, 11]: 0% | %Inh [7, 11]: 0% | %Inh [8, 11]: 12% | %Inh [9, 11]: 13% | %Inh [10, 11]: 1%

NC(=O)c1nnc2ccccc2c1N
%Inh [1, 11]: 22% | %Inh [2, 11]: 19% | %Inh [3, 11]: 8% | %Inh [4, 11]: 64% | %Inh [5, 11]: 44% | %Inh [6, 11]: 57% | %Inh [7, 11]: 0% | %Inh [8, 11]: 0% | %Inh [9, 11]: 45% | %Inh [10, 11]: 0%

Cc1c(O)cccc1Nc1ccnc2ccc(C(F)(F)F)cc12.Cl [GW466413]
%Inh [1, 11]: 3% | %Inh [2, 11]: 23% | %Inh [3, 11]: 24% | %Inh [4, 11]: 34% | %Inh [5, 11]: 2% | %Inh [6, 11]: 0% | %Inh [7, 11]: 3% | %Inh [8, 11]: 21% | %Inh [9, 11]: 0% | %Inh [10, 11]: 0%

Nc1ncnc2[nH]c(-c3ccccc3)nc12 [AH5015]
%Inh [1, 11]: 0% | %Inh [2, 11]: 42% | %Inh [3, 11]: 0% | %Inh [4, 11]: 0% | %Inh [5, 11]: 4% | %Inh [6, 11]: 0% | %Inh [7, 11]: 16% | %Inh [8, 11]: 6% | %Inh [9, 11]: 17% | %Inh [10, 11]: 8%

O=C(Nc1ccc2c(c1)OCO2)NC1CCN(c2ccnc(Nc3ccc(F)cc3)n2)C1 (centres unmarked) [GSK1379724]
%Inh [1, 11]: 8% | %Inh [2, 11]: 16% | %Inh [3, 11]: 22% | %Inh [4, 11]: 9% | %Inh [5, 11]: 0% | %Inh [6, 11]: 5% | %Inh [7, 11]: 0% | %Inh [8, 11]: 0% | %Inh [9, 11]: 11% | %Inh [10, 11]: 0%

COc1ccccc1CNC(=O)c1cc(C(=O)c2ccccc2C)c[nH]1 [GSK364507]
%Inh [1, 11]: 8% | %Inh [2, 11]: 25% | %Inh [3, 11]: 14% | %Inh [4, 11]: 30% | %Inh [5, 11]: 0% | %Inh [6, 11]: 1% | %Inh [7, 11]: 0% | %Inh [8, 11]: 9% | %Inh [9, 11]: 19% | %Inh [10, 11]: 0%

CC(C)(C)c1ccc(C(=O)Nc2cn3cc(Cl)ccc3n2)cc1
%Inh [1, 11]: 3% | %Inh [2, 11]: 0% | %Inh [3, 11]: 0% | %Inh [4, 11]: 25% | %Inh [5, 11]: 0% | %Inh [6, 11]: 0% | %Inh [7, 11]: 0% | %Inh [8, 11]: 5% | %Inh [9, 11]: 0% | %Inh [10, 11]: 0%

O=C(O)COc1ncnc2cc(-c3ccc4[nH]ncc4c3)sc12
%Inh [1, 11]: 0% | %Inh [2, 11]: 1% | %Inh [3, 11]: 11% | %Inh [4, 11]: 0% | %Inh [5, 11]: 16% | %Inh [6, 11]: 0% | %Inh [7, 11]: 0% | %Inh [8, 11]: 0% | %Inh [9, 11]: 30% | %Inh [10, 11]: 6%

Cn1ccc2ncnc(Oc3ccc(Nc4nc5ccccc5[nH]4)cc3)c21
%Inh [1, 11]: 0% | %Inh [2, 11]: 0% | %Inh [3, 11]: 0% | %Inh [4, 11]: 0% | %Inh [5, 11]: 0% | %Inh [6, 11]: 0% | %Inh [7, 11]: 0% | %Inh [8, 11]: 0% | %Inh [9, 11]: 0% | %Inh [10, 11]: 0%

O=S(=O)(c1ccc(-c2ccnc3[nH]ccc23)cc1)N1CCCC1 [GSK846226]
%Inh [1, 11]: 0% | %Inh [2, 11]: 0% | %Inh [3, 11]: 7% | %Inh [4, 11]: 86% | %Inh [5, 11]: 85% | %Inh [6, 11]: 89% | %Inh [7, 11]: 8% | %Inh [8, 11]: 5% | %Inh [9, 11]: 8% | %Inh [10, 11]: 16%

Cc1cccc(-c2cc(Nc3ccncc3)c3ccccc3n2)n1 [GSK223675]
%Inh [1, 11]: 0% | %Inh [2, 11]: 6% | %Inh [3, 11]: 0% | %Inh [4, 11]: 19% | %Inh [5, 11]: 0% | %Inh [6, 11]: 29% | %Inh [7, 11]: 0% | %Inh [8, 11]: 6% | %Inh [9, 11]: 21% | %Inh [10, 11]: 6%
